Assay results: PubChem BioAssay (NCI)
About 83,000 compounds went through this panel and 20% of them were active in at least one assay; those are over-represented in the sample as a whole.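 Cells were grown in 96-well plates and exposed to the test compound at a single concentration for 48 hours; results are reported as percent growth, with values below 10 considered active.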 Values without a mark were called inactive. Activity calls are given as the source filed them.

Key:
Assay in all cases: NCI-60 one-dose screen, 48 h (100 = growth as untreated, 0 = no growth, -100 = all killed)
Conditions in all cases: 10 µM unless noted
[1] = tested on: DU-145 prostate
[2] = tested on: K-562 leukemia
[3] = tested on: MALME-3M melanoma
[4] = tested on: MDA-MB-231 breast
[5] = tested on: RXF 393 renal
[6] = tested on: SF-268 CNS
[7] = tested on: SF-539 CNS
[8] = tested on: UACC-257 melanoma
[9] = tested on: M14 melanoma
[10] = tested on: HCT-15 colon
[11] = tested on: HT29 colon
[12] = tested on: SNB-75 CNS
[13] = tested on: SNB-19 CNS
[14] = tested on: U251 CNS
[15] = tested on: PC-3 prostate
[16] = tested on: SK-MEL-5 melanoma
[17] = tested on: UACC-62 melanoma
[18] = tested on: LOX IMVI melanoma
[19] = tested on: SK-MEL-28 melanoma
[20] = tested on: SF-295 CNS

Compound | growth [1] | growth [2] | growth [3] | growth [4] | growth [5] | growth [6] | growth [7] | growth [8] | growth [9] | growth [10] | growth [11] | growth [12] | growth [13] | growth [14] | growth [15] | growth [16] | growth [17] | growth [18] | growth [19] | growth [20]
NC(Cc1ccc(O)cc1)C(=O)N/N=C/c1ccccc1O (configuration not stated) | 105% | 105% | 80.2% | 109% | 115% | 104% | 104% | 101% | 98.7% | 96.8% | 101% | 92.7% | 110% | 96.9% | 89.3% | 103% | 113% | 92.6% | 106% | 
CC(C)=CCC/C(C)=C/CC/C(C)=C/CC/C(C)=C/CSC[C@H](NC(=O)CCCCCN1CCN(C)CC1)C(=O)NC1CCCCC1 | 64.3% | -27.2% (active) | 71.2% | -81.3% (active) | 75.1% | 84.8% | 85.7% | 105% | 35.1% | 24% | -39% (active) | 81.5% | 85.6% | 55.2% | 64.4% | 97.9% | 87.6% | 68.5% | 5.53% (active) | 
CC(C)(C)c1ccc(OP(=S)(N/N=C/c2ccccc2O)Oc2ccc(C(C)(C)C)cc2)cc1 | 92% | 59% | 86.8% | 63.5% | 87.3% | 69.8% | 66.8% | 59.8% | 77.7% | 69.9% | 69.2% | 66.1% | 81% | 50.4% | 30.1% | 73.5% | 76.5% | 67.6% | 83.3% | 
COc1ccc(-c2cc(-c3c(C)oc4cc5occc5c(OC)c4c3=O)nc(N)c2C#N)cc1OC | 81.9% | 32% | 86.4% | 64.4% | 61.6% | 65.1% | 64.2% |  |  | 55.6% | 67% | 40.3% | 64.3% | 48.9% | 62.6% | 52.7% |  | 50.2% |  | 52.1%
CC[C@]12C=CCN3CC[C@@]4(c5cc([C@H]6CCC(=O)N6)c(OC)cc5N(C)[C@H]4[C@@](O)(C(=O)OC)[C@@H]1OC(C)=O)[C@@H]32 | 119% [2.5 µM] | 105% [2.5 µM] | 97.5% [2.5 µM] | 98.7% [2.5 µM] | 113% [2.5 µM] | 116% [2.5 µM] | 92.4% [2.5 µM] |  |  | 104% [2.5 µM] | 103% [2.5 µM] | 81.6% [2.5 µM] | 105% [2.5 µM] | 98.3% [2.5 µM] | 95.5% [2.5 µM] |  |  | 108% [2.5 µM] |  | 100% [2.5 µM]
Cc1cc(Cl)c2c(N(C)C)cccc2n1 | 106% | 59.5% | 87.2% | 92.8% | 116% | 111% | 106% | 102% | 92% | 94.1% | 78% | 93.6% | 105% | 105% | 119% | 101% | 105% | 84.1% | 113% | 
Cc1nnc2nc(N)[nH]n2c1=O | 104% | 101% | 93.9% | 129% | 117% | 103% | 114% | 98.5% | 99.2% | 99.4% | 104% | 93.7% | 117% | 99% | 98% | 106% | 115% | 94.7% | 109% | 
Cc1[c-]onc1C.Cc1[c-]onc1C.[Ag].[Ag].[NH-]S(=O)(=O)c1ccc(N=Nc2cc(N=Nc3ccc(S([NH-])(=O)=O)cc3)c3c(NC(=O)C(Cl)Cl)cccc3c2OC(=O)C(Cl)Cl)cc1 | 70.5% | 59.7% | 7.7% (active) | 45.8% | 89.2% | 84.5% | 92.8% | 78.5% | 103% | 84.1% | 78.3% | 44.8% | 86.6% | 82.7% | 47.1% | 24.2% | 85.9% | 81.4% | 86.4% | 
c1ccc2[nH]c(-c3ccc(Nc4nc(N5CCCCC5)nc(N5CCOCC5)n4)cc3)nc2c1 | 39% | -6.74% (active) | -50.2% (active) | 23.1% | -56.1% (active) | 33.8% | 7.95% (active) |  |  | -33.9% (active) | -28.2% (active) | -0.681% (active) | 10.4% | 8.02% (active) | 12.4% | -90.7% (active) |  | -77.1% (active) | -30.2% (active) | -51.4% (active)
NS(=O)(=O)c1ccc(CCNC(=O)/C=C/c2ccc(Cl)cc2)cc1 | 99.5% | 90.4% | 90.4% | 98.4% | 122% | 95.6% | 101% | 104% | 99.2% | 98.5% | 95.7% | 85.2% | 99% | 97.8% | 87.1% | 105% | 104% | 99.1% | 104% | 
O=C(c1ccccc1)C(CN1CCOCC1)c1ccccc1 (configuration not stated) | 28.9% | 7.04% (active) | -3.82% (active) | 33.2% | 25.9% | 27% | 37.3% | 51.5% | 27.8% | 1.74% (active) | -67% (active) | 51.8% | 78.3% | 19.3% | 48.7% | 44.5% | 22.4% | -34.7% (active) | 68.6% | 
COC(=O)c1cc(=O)nc(N/N=C/c2ccc(C)cc2)s1 | 114% | 96.1% | 94.3% | 113% | 111% | 104% | 102% | 97.5% | 99.1% | 86.2% | 104% | 91.7% | 109% | 107% | 91.2% | 98.9% | 115% | 109% | 104% | 
CNC(=O)c1cc(Oc2ccc3nc(NC(=O)Nc4ccc(Cl)cc4)sc3c2)ccn1 | 53.2% | 65.6% | 17.7% | 34.4% | 50.8% | 56.2% | 83.5% |  |  | 84.8% | 68.8% | 50.6% | 59.3% | 37.3% | 66% | 73.3% |  | 51.6% |  | 66.3%
CC(CNc1nc(Nc2ccc(Cl)c(Cl)c2)nc(C(Cl)(Cl)Cl)n1)N(C)C (configuration not stated) | 5.37% (active) | -54% (active) | 15.6% | -62.6% (active) | -24.3% (active) | 11.5% | 16.3% | -8.37% (active) | -60.6% (active) | -27.7% (active) | -76.3% (active) | -18.9% (active) | -1.09% (active) | -82.6% (active) | -40.3% (active) | -56.9% (active) | -4.78% (active) | -57.2% (active) |  | 
COc1cccc(-c2nn(-c3ccccc3)cc2-c2ccnc(NCCCNS(=O)(=O)c3ccccc3)c2)c1 | 52% | 9.59% (active) | 68.7% | 20.6% | 36.4% | 47.1% | 57.5% |  | 29.9% | 26.5% | 19% | 62.1% | 47.9% | 34% | 15.7% |  |  | 33.1% |  | 16.8%
OCC12CCCC(CO)(COC1)C2O (configuration not stated) | 127% | 120% | 114% | 94.3% | 121% | 113% | 105% | 100% | 97.6% | 106% | 105% | 96.4% | 116% | 99.2% | 99.7% | 99.8% | 107% | 98.6% | 107% | 
CC(C)(C)CC(C)(C)c1ccc(OCCOCC[N+](C)(C)CC(=O)[O-])cc1 | 114% | 105% | 102% | 112% | 134% | 109% | 104% | 100% | 104% | 105% | 103% | 99.2% | 111% | 98.4% | 104% | 106% | 104% | 107% | 114% | 
